Reference: ChEMBL document CHEMBL3988442, “University of Dundee, Small-Polar-MMV Screening Library” (2021)

Legend:
[1] = molecular target: T1, Aspartate--tRNA(Asp/Asn) ligase (Mycobacterium tuberculosis (strain ATCC 25618 / H37Rv)) (UniProt P9WFW3); experiment: Assay for Asp RNA synthetase-1 from Mycobacterium tuberculosis; type: functional; design: scale not given: direction of the effect not stated beside the values; details: 30 µM; further: in the data most compounds retested in dose-response had high values
T1 sequence (whole entry): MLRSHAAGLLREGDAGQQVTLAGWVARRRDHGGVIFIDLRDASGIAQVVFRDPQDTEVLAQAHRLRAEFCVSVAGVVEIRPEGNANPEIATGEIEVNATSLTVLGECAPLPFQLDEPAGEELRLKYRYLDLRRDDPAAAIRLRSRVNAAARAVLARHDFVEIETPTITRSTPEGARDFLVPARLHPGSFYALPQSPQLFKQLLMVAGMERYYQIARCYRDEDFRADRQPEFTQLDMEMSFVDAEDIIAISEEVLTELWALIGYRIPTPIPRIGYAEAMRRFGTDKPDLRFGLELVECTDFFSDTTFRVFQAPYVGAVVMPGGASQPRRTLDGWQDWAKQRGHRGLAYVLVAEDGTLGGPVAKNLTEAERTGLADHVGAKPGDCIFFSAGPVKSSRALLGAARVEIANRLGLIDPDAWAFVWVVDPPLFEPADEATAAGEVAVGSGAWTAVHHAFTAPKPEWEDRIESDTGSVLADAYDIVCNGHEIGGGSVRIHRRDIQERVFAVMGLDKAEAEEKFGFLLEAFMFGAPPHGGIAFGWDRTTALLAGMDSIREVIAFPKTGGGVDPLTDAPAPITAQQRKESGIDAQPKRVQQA

[2] = molecular target: Shiga toxin 2 (Escherichia coli O157:H7) (UniProt P09385+P09386); experiment: E. coli 0.157:H7 Shiga Toxin SOP - stx2 screening assay; type: functional; design: scale not given: direction of the effect not stated beside the values; details: 30 µM

SMILES | Percent Effect [1] | Percent Effect [2]
O=C1[C@@H]2CCN(Cc3ccncc3)C[C@@H]2OCCN1c1ccccc1 | -1.46% | -5.4%
Cc1cccc(NC(=O)c2sccc2C)n1 | -4.94% | -1.59%
Cn1cc(C[C@H]2[C@@H](O)CCN2C(=O)C2CC=CC2)cn1 | 7.16% | -21.6%
Cc1c[nH]cc1C(=O)N1CCN(Cc2nc(C(C)C)no2)CC1 | -3.47% | 9.19%
CC(NCc1cccnc1)c1ccc(OCC(=O)NC2CC2)cc1 (configuration not stated) | 4.26% | -1.84%
Cc1ccc2c(ccn2CCC(=O)O)c1 | 0.776% | -8.69%
Cc1cc(C)n(CC2CN(Cc3nc(-c4ccco4)no3)CCO2)n1 (configuration not stated) | 1.64% | -16.4%
NC(=O)CN1CCCN(C(=O)c2ccn(-c3cccc(F)c3)n2)CC1 | 5.51% | -6.78%
CCn1cc(NC(=O)C2CCN(CCOC(C)C)CC2)cn1 | 2.5% | 17.1%
O=C(CSCC1CC1)N1CCCC(c2nccn2Cc2ccncc2)C1 (configuration not stated) | -7.86% | 6.34%
Cc1ccc(N2CCCC(NCc3ccc(C)o3)C2)nn1 (configuration not stated) | -0.626% | -32.5%
